The source of these data is PubChem BioAssay (EPA / NIEHS).

Results filed as inconclusive are left out. Calls of active or inactive are those of the source. The calls were made as follows, unless noted: active = hit-call score of the fitted dose curve at least 0.9, where 1 is the maximum; inactive = score below 0.9.

Assay [1] in a line: UKN4_HCS_LUHMES_cell_viability: Viability Assessment in the University of Konstanz (UKN) Leist Lab Neurite Outgrowth Assay in human LUHMES cells (UKN4) (AID 2284232). In outline: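 Measured in replated, 2-day-differentiated LUHMES cells treated 24 h; stained 30 min with H-33342 and calcein-AM before high-content imaging.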
Assay [2] in a line: UKN2_HCS_IMR90_cell_viability: Viability Assessment in the University of Konstanz (UKN) Leist Lab Neural Crest Cell Migration Assay in human induced IMR90 Pluripotent Stem Cells (UKN2) (AID 2284233).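 Also: cells exposed to compound for 24 h after a 24 h migration phase.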 In short, it runs like this:
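Viability read as calcein-AM fluorescence by high-content imaging, Hoechst co-stain, 30 min. Human iPSC (IMR90) neural crest cells had migrated 24 h into stopper-defined gaps before 24 h chemical exposure. Fitted bidirectionally relative to DMSO.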

The nature of assay [3]: TAMU_PeakParms_SingleDonor1434_QT: Texas A&M University (TAMU) 1.5-hr Human Induced Pluripotent Stem Cell (iPSC)-derived Cardiomyocytes Calcium (Ca+2) Flux Assay for Cardiotoxicity: QT (decay-rise ratio) (AID 2284235; active = hit-call score of the fitted dose curve at least 0.9, where 1 is the maximum). In outline:
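Decay/rise ratio of calcium-flux fluorescence scored after 90 min exposure (37C) of donor 1434 iPSC cardiomyocytes to 0.2–100 uM (0.5% DMSO). Beat-cessation and severe-notch points removed; POD is EC05, a 5% rise over DMSO.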

Assay [4] can be described thus: TAMU_HCS_1.5hr_SingleDonor1434_Cytotoxicity: Cytotoxicity Assessment using High-content Screening (HCS) Fluorescent Imaging for the Texas A&M University (TAMU) 1.5-hr Human Induced Pluripotent Stem Cell (iPSC)-derived Cardiotoxicity Assay (AID 2284234; active = hit-call score of the fitted dose curve at least 0.9, where 1 is the maximum). In short, it runs like this: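 Nuclear counts from Hoechst 33342 imaging define cytotoxicity here, with EC10 (10% cell-count loss relative to DMSO) as point of departure. iPSC cardiomyocytes received 0.2-100 uM test chemical in 0.5% DMSO for 1.5 h at 37 C.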

Read-out in assay [5]: Secreted IgG (sIgG), gene 3500
Briefly: BSK_BT_sIgG: BioMAP Diversity Plus: BT Assay for Secreted IgG (sIgG) Biomarker Activity (AID 2284226). The conditions noted are these: primary human B cells with PBMC. In outline: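 In this multiplexed co-culture system, ELISA quantifies sIgG 24 h post-treatment. Endpoint analysis uses positive fitting direction, DMSO negative control.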

Assay [6] is described as follows: BSK_BT_Bcell_Proliferation: Viability Assessment in the BioMAP Diversity Plus: BT Assay for B cell Proliferation (AID 2284227). The conditions noted are these: primary human B cells with PBMC. In short, it runs like this: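 Read-out is absorbance at 560 nm from sulforhodamine B staining of total protein, reflecting relative cell numbers in a human B cell and PBMC co-culture after 72 h of chemical exposure. Values were referenced to DMSO.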

Read-out in assay [7]: Interleukin 6 (IL6), IL6 (gene 3569)
In words: BSK_BT_xIL6: BioMAP Diversity Plus: BT Assay for Interleukin 6 (IL6) Biomarker Activity (AID 2284228). The conditions noted are these: primary human B cells with PBMC. In short, it runs like this: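 Secreted IL-6 in the primary human B cell plus PBMC system, measured by Luminex at 24 h post-chemical, DMSO as baseline. Alamar Blue viability: 75,000 cells/well, chemical 1 h before SEB/TSST-1 (20 ng/mL each), 90 h, then 6 h dye.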

Read-out in assay [8]: Interleukin 17A (IL17A), IL17A (gene 3605)
In words: BSK_BT_xIL17A: BioMAP Diversity Plus: BT Assay for Interleukin 17A (IL17A) Biomarker Activity (AID 2284229). The conditions noted are these: primary human B cells with PBMC. In outline: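 Luminex xMAP quantification of secreted IL-17A after 24 h chemical exposure of a primary human B cell/PBMC co-culture. Signal increases fitted relative to DMSO negative control.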

Read-out in assay [9]: Tumor necrosis factor (Homo sapiens) (UniProt P01375)
In words: BSK_BT_xTNFa: BioMAP Diversity Plus: BT Assay for Tumor necrosis factor alpha (TNF-alpha) Biomarker Activity (AID 2284230). The conditions noted are these: primary human B cells with PBMC. In outline:
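Human primary co-culture of B cells and peripheral blood mononuclear cells; TNF-alpha in supernatant, 24 h post-dose, Luminex multiplex; DMSO = baseline.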

Read-out in assay [10]: Vascular cell adhesion molecule 1 (VCAM1), VCAM1 (gene 7412)
In words: BSK_MyoF_VCAM1: BioMAP Diversity Plus: MyoF Assay for Vascular cell adhesion molecule 1 (VCAM1) Biomarker Activity (AID 2284231). The conditions noted are these: primary human lung fibroblasts. In short, it runs like this: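 ELISA readout of VCAM-1 on human lung fibroblast cultures 24 hours after dosing, analyzed for signal gain relative to DMSO. Overt cytotoxicity was checked by sulforhodamine B total-protein staining in parallel cultures.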

Sequence of Tumor necrosis factor (Homo sapiens) (P01375 whole entry, looked up): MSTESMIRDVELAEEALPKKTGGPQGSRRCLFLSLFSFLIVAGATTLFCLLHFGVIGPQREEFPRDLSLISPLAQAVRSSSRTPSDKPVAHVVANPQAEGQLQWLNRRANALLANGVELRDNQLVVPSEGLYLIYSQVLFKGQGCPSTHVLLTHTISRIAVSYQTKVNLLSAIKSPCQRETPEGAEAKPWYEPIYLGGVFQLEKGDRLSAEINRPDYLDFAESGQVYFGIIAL

As to `CCCCNC(=O)n1c(NC(=O)OC)nc2ccccc21`, the outcome in assay [1] was inactive. For the same compound, in [2], the AC50 (usually the concentration giving half of the maximal activity seen) is 15 µM (active). `CCCCC(CC)COC(=O)c1ccccc1C(=O)OCC(CC)CCCC` (stereo not drawn): in [2], the compound was called inactive. Still for that read-out and setting: for `CCOc1cc(Oc2ccc(C(F)(F)F)cc2Cl)ccc1[N+](=O)[O-]` the value was “inactive”. For `N#Cc1nn(-c2c(Cl)cc(C(F)(F)F)cc2Cl)c(N)c1S(=O)C(F)(F)F` (stereo not drawn), the compound was called inactive in assay [1]. In assay [2], the AC50 was 40 µM (active). Take `Cc1ccc(-c2c(Cl)nc(C#N)n2S(=O)(=O)N(C)C)cc1`: the AC50 in assay [2] was 0.564 µM (active). On to `CC(C)(C)c1ccc(CSc2cnn(C(C)(C)C)c(=O)c2Cl)cc1`, for which the outcome in [2] was inactive. With `CNC(=O)ON=CC(C)(C)SC`, the outcome in assay [3] was inactive. Take `CCCCNC(=O)OCC#CI`: the concentration at half-maximal activity (AC50) in [4] was 4.75 µM (active). In addition, the result in assay [3] was inactive. With `COc1cnc(OC)n2nc(NS(=O)(=O)c3c(OCC(F)F)cccc3C(F)(F)F)nc12`, the result in assay [5], in assay [6], in assay [7], in [8], in assay [9] and in [10] was inactive.

Turning to `CCCCOC(=O)c1ccccc1C(=O)OCCCC`, in [2], the result was inactive. Turning to `CN(C)C(=S)SSC(=S)N(C)C`, the AC50 in assay [2] is 7.92 µM (active).

Turning to `C=CCC1=C(C)C(OC(=O)C2C(C=C(C)C)C2(C)C)CC1=O` (stereo not drawn), the outcome in assay [1] was inactive. In the case of `C=CC1(C)OC(=O)N(c2cc(Cl)cc(Cl)c2)C1=O` (stereo not drawn), the compound was classed as inactive in [2].

Consider `COC(=O)N(OC)c1ccccc1COc1ccn(-c2ccc(Cl)cc2)n1`, for which the AC50 in assay [2] was 90.1 µM (active). For `CO/C=C(/C(=O)OC)c1ccccc1Oc1cc(Oc2ccccc2C#N)ncn1`, the call in [2] was inactive.
